PubChem BioAssay
For some assays here: Entries with a potency or affinity are not part of this list. Active and inactive are the calls of the source. No rule for the calls is given here.

Each molecule was assayed against Plasmodium falciparum protein kinase 6 (PK6, PF3D7_1337100) (UniProt Q8IDW1) (assay: PfPK6 kinase inhibitors, biochemical, TCAMS library (AID 1159586)). Conditions: recombinant PfPK6, Kinase-Glo ATP depletion luminescence.
Plasmodium falciparum protein kinase 6 (PK6, PF3D7_1337100), sequence (Q8IDW1 1-305): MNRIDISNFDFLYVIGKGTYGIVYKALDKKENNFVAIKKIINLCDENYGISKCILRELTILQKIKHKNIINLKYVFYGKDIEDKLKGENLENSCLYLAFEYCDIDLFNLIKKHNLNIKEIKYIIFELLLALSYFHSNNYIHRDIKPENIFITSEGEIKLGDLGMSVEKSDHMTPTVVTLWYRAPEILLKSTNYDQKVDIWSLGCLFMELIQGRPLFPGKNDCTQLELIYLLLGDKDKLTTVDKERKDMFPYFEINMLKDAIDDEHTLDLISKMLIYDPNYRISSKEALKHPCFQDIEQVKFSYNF

outcome, inactive:
Cc1ccc2[nH]c3c(c2c1)CC(C(=O)NCCC(C)C)NC31CCN(Cc2ccccc2)CC1 (stereo not given)
COc1ccc2nccc([C@@H](O)CN3CCC(NCc4cc5sccc5nc4C(F)(F)F)CC3)c2c1
Cc1cc(C2CCN(CCCCNC(=O)c3ccc(-c4ccc(C(F)(F)F)cc4)cc3)CC2)c(C)cc1OCCOC1CCCCO1 (stereo not given)
FC(F)(F)CNc1nc(Nc2ccc3ncccc3c2)nc2[nH]ccc12
CCS[C@@H]1O[C@H](COC(=O)c2ccccc2)[C@H](OC(=O)c2ccccc2)[C@H](OC(=O)c2ccccc2)[C@H]1OC(=O)c1ccccc1
COc1ccc(S(=O)(=O)Nc2cc(C)cc(Br)c2OC)cc1N1CCN(C(=O)C(Cl)(Cl)Cl)CC1
COc1ccc(NC(=O)c2ccc(OCCCCCCCOc3ccc(C(=O)Nc4ccc(OC)c(N5CCN(C)CC5)c4)cc3)cc2)cc1N1CCN(C)CC1
CCOC(=O)C(C#N)NC(=O)C=Cc1ccccc1 (stereo not given)
CCC(=O)Nc1cc(=O)[nH]c2nc(-c3ccc(Cl)cc3)nn12
COc1cccc(C2(c3cccc(OC)c3)N=C(N)N(CCCc3ccccc3)C2=O)c1
COc1ccc(CCN(C)CCCN2CCC(NC(=O)c3cccc4c(=O)c5ccccc5sc34)CC2)cc1OC
Oc1cccc(Nc2ccnc3cc(-c4cc5ccccc5o4)ccc23)c1
Cc1cccc2[nH]c(-c3cccc(-c4ccc(NC(=O)CN5CCN(C)CC5)cc4)c3)nc12
Nc1ccc(-c2ccc3ccnc(N)c3c2)cc1
Cn1cnc2c(SCc3ccccc3OCc3ccccc3)ncnc21
O=C(Nc1ccc2c(c1)CCN2C1CCN(Cc2csc3ccccc23)C1)c1ccco1 (stereo not given)
COc1ccc2cc(-c3nc(-c4c(Cl)cccc4Cl)[nH]c3-c3ccnc(NCCCN4CCCCC4C)c3)ccc2c1 (stereo not given)
COc1cc(Cc2cnc(N)nc2N)cc(CC(C)O)c1O (stereo not given)
COc1ccc(N2CCN(CCCCNC(=O)c3ccc(NC(=O)c4cc(C(F)(F)F)cc(C(F)(F)F)c4)cc3)CC2)c(OC)c1
Cc1ccc(C(=O)Nc2cccc(CN3CCCN(Cc4ccc(O)cc4)CC3)c2)cc1
O=C(Nc1cccc(-c2cccc(-c3nc4ccc(C(F)(F)F)cc4[nH]3)c2)c1)c1csnn1
Cc1ccc(OCCCCON2C(N)=NC(N)=NC2(C)C)cc1C
CCOc1cc(NCCCNc2ncc([N+](=O)[O-])cc2C)nc2ccccc12
N#Cc1cccc(C(=O)Nc2cccc(-c3ccc(CN4CCCC4)cc3)c2)c1
O=C(O)c1ccc(NC(=O)C2CC(=O)N(Cc3ccc(Cl)cc3)C(=Nc3ccc(Cl)cc3)S2)cc1 (stereo not given)
CN1CCN(c2cc(-c3ccncc3)nc(-c3cccnc3)n2)CC1
COC(=O)c1cccc(CNCc2cccc(-c3cccc(-c4nc5ccc(C(F)(F)F)cc5[nH]4)c3)c2)c1
O=C(Nc1cc(Cl)cc(Cl)c1)Nc1ccccc1C(=O)NC1CCCCC1
COCCN1CCN(Cc2ccc(-c3ccc(-c4nc5ccc(F)cc5[nH]4)cc3)cc2)CC1
Cc1noc(-c2ccc3c(c2)CCN(CCC2CCC(NC(=O)/C=C/c4ccc(F)cc4)CC2)CC3)n1 (stereo not given)
O=S(=O)(NCCN1CCCC1)c1ccc(-c2cccc(CNCCc3cccs3)c2)s1
CCSc1ccccc1CON1C(N)=NC(N)=NC1(C)C
Cc1cccc2[nH]c(-c3cccc(-c4ccc(CN5CCN(CCO)CC5)cc4)c3)nc12
Cn1cnc(CCNC(=O)c2cccc(-c3csc(-c4nc5ccccc5[nH]4)c3)c2)c1
CC(C)(C)c1ccc(O)c(CNC2CCCCC2)c1
O=[N+]([O-])c1ccc(CNCCCCCCNCc2ccc([N+](=O)[O-])c3ccccc23)c2ccccc12
CN(C)Cc1ccc2cc(NC(=O)c3ccc(-c4ccc(Cl)cc4)cc3)ccc2n1
CCN(CC)C(=O)C1CCN(C(C(=O)N2CCN(CC(=O)N3CCCC3)CC2)c2cc3ccccc3o2)CC1 (stereo not given)
N#Cc1ccc(Sc2nnc(-c3ccccc3Cl)n2CC2CCCCC2)cc1[N+](=O)[O-]
Oc1c(C(Nc2ccccn2)c2ccco2)cc(Cl)c2cccnc12 (stereo not given)

The molecules below were run against Protein kinase 7 (PK7), Plasmodium falciparum 3D7 (PF3D7_0213400) (UniProt Q7YTF7) (assay: inhibition of Plasmodium PK7 catalytic activity – biochemical, TCAMS antimalarial set, Kinase-Glo luminescence (AID 1159587)). Conditions: recombinant PfPK7, Kinase-Glo ATP depletion luminescence.
Protein kinase 7 (PK7), Plasmodium falciparum 3D7 (PF3D7_0213400), sequence (Q7YTF7 1-343): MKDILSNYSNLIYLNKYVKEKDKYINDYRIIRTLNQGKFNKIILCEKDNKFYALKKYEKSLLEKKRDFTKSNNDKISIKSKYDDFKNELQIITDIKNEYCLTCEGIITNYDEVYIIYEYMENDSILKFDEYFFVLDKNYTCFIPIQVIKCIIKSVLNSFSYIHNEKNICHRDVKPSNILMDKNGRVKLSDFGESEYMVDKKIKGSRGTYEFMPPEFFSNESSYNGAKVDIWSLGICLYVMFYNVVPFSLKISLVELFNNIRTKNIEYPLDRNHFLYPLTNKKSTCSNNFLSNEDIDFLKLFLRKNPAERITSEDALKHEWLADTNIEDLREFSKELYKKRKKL

outcome, inactive:
Cc1ccc2[nH]c3c(c2c1)CC(C(=O)NCCC(C)C)NC31CCN(Cc2ccccc2)CC1 (stereo not given)
COc1ccc2nccc([C@@H](O)CN3CCC(NCc4cc5sccc5nc4C(F)(F)F)CC3)c2c1
Cc1cc(C2CCN(CCCCNC(=O)c3ccc(-c4ccc(C(F)(F)F)cc4)cc3)CC2)c(C)cc1OCCOC1CCCCO1 (stereo not given)
FC(F)(F)CNc1nc(Nc2ccc3ncccc3c2)nc2[nH]ccc12
CCS[C@@H]1O[C@H](COC(=O)c2ccccc2)[C@H](OC(=O)c2ccccc2)[C@H](OC(=O)c2ccccc2)[C@H]1OC(=O)c1ccccc1
COc1ccc(S(=O)(=O)Nc2cc(C)cc(Br)c2OC)cc1N1CCN(C(=O)C(Cl)(Cl)Cl)CC1
COc1ccc(NC(=O)c2ccc(OCCCCCCCOc3ccc(C(=O)Nc4ccc(OC)c(N5CCN(C)CC5)c4)cc3)cc2)cc1N1CCN(C)CC1
CCOC(=O)C(C#N)NC(=O)C=Cc1ccccc1 (stereo not given)
CCC(=O)Nc1cc(=O)[nH]c2nc(-c3ccc(Cl)cc3)nn12
COc1cccc(C2(c3cccc(OC)c3)N=C(N)N(CCCc3ccccc3)C2=O)c1
COc1ccc(CCN(C)CCCN2CCC(NC(=O)c3cccc4c(=O)c5ccccc5sc34)CC2)cc1OC
Oc1cccc(Nc2ccnc3cc(-c4cc5ccccc5o4)ccc23)c1
Cc1cccc2[nH]c(-c3cccc(-c4ccc(NC(=O)CN5CCN(C)CC5)cc4)c3)nc12
Nc1ccc(-c2ccc3ccnc(N)c3c2)cc1
Cn1cnc2c(SCc3ccccc3OCc3ccccc3)ncnc21
O=C(Nc1ccc2c(c1)CCN2C1CCN(Cc2csc3ccccc23)C1)c1ccco1 (stereo not given)
COc1ccc2cc(-c3nc(-c4c(Cl)cccc4Cl)[nH]c3-c3ccnc(NCCCN4CCCCC4C)c3)ccc2c1 (stereo not given)
COc1cc(Cc2cnc(N)nc2N)cc(CC(C)O)c1O (stereo not given)
COc1ccc(N2CCN(CCCCNC(=O)c3ccc(NC(=O)c4cc(C(F)(F)F)cc(C(F)(F)F)c4)cc3)CC2)c(OC)c1
Cc1ccc(C(=O)Nc2cccc(CN3CCCN(Cc4ccc(O)cc4)CC3)c2)cc1
O=C(Nc1cccc(-c2cccc(-c3nc4ccc(C(F)(F)F)cc4[nH]3)c2)c1)c1csnn1
Cc1ccc(OCCCCON2C(N)=NC(N)=NC2(C)C)cc1C
CCOc1cc(NCCCNc2ncc([N+](=O)[O-])cc2C)nc2ccccc12
N#Cc1cccc(C(=O)Nc2cccc(-c3ccc(CN4CCCC4)cc3)c2)c1
O=C(O)c1ccc(NC(=O)C2CC(=O)N(Cc3ccc(Cl)cc3)C(=Nc3ccc(Cl)cc3)S2)cc1 (stereo not given)
CN1CCN(c2cc(-c3ccncc3)nc(-c3cccnc3)n2)CC1
COC(=O)c1cccc(CNCc2cccc(-c3cccc(-c4nc5ccc(C(F)(F)F)cc5[nH]4)c3)c2)c1
O=C(Nc1cc(Cl)cc(Cl)c1)Nc1ccccc1C(=O)NC1CCCCC1
COCCN1CCN(Cc2ccc(-c3ccc(-c4nc5ccc(F)cc5[nH]4)cc3)cc2)CC1
Cc1noc(-c2ccc3c(c2)CCN(CCC2CCC(NC(=O)/C=C/c4ccc(F)cc4)CC2)CC3)n1 (stereo not given)
O=S(=O)(NCCN1CCCC1)c1ccc(-c2cccc(CNCCc3cccs3)c2)s1
CCSc1ccccc1CON1C(N)=NC(N)=NC1(C)C
Cc1cccc2[nH]c(-c3cccc(-c4ccc(CN5CCN(CCO)CC5)cc4)c3)nc12
Cn1cnc(CCNC(=O)c2cccc(-c3csc(-c4nc5ccccc5[nH]4)c3)c2)c1
CC(C)(C)c1ccc(O)c(CNC2CCCCC2)c1
O=[N+]([O-])c1ccc(CNCCCCCCNCc2ccc([N+](=O)[O-])c3ccccc23)c2ccccc12
CN(C)Cc1ccc2cc(NC(=O)c3ccc(-c4ccc(Cl)cc4)cc3)ccc2n1
CCN(CC)C(=O)C1CCN(C(C(=O)N2CCN(CC(=O)N3CCCC3)CC2)c2cc3ccccc3o2)CC1 (stereo not given)
N#Cc1ccc(Sc2nnc(-c3ccccc3Cl)n2CC2CCCCC2)cc1[N+](=O)[O-]
Oc1c(C(Nc2ccccn2)c2ccco2)cc(Cl)c2cccnc12 (stereo not given)
